Screening results from PubChem BioAssay.
Shown are actives, neighbours in structure and some others; about 4.3% of the full set was active somewhere.
KKLEB cytotox – counter-screen for CF NF-kB inhibitors: cytotoxicity | KKLEB CF airway cells viability, ATPlite luminescence, overnight; active compounds read low; cells stimulated with P. aeruginosa culture filtrate | activity change (cytotoxicity), % at 5 µM | actives 0.36% (n = 360,000) | AID 602141;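 active = corrected activity change at or below -50% at 5 µM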
TRPM1 prom inh – reduces MITF-dependent TRPM1 promoter luciferase signal | SK-MEL-5 TRPM1 promoter luciferase, 24 h | inhibition, % at 12.5 µM | actives 0.83% (n = 330,000);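 active = mean inhibition across replicates of 60% or more, whatever share of single replicates reaches that level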
CHOP inh – inhibitors of CHOP induction in ER stress response | CHO-K1 CHOP-promoter luciferase, tunicamycin-induced, 15-18 h | inhibition, % at 10 µM | actives 3.8% (n = 220,000);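 active = compounds that reduced the stress-induced luciferase reporter signal by more than about 70% of percent inhibition, limit read from the data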;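 also: 0% = tunicamycin plus vehicle and 100% = wells without tunicamycin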
Peg3 prom inh – Peg3 promoter activity inhibition; actives 1.7% (n = 360,000); inhibition, % at 20 µM; AID 588405; HeLa PEG-Prom luciferase reporter, luminescence, overnight;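 active = inhibition of at least 50% at 20 µM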
HIF-2a block – blocks HIF-2a reporter activity | 786-0 RCC cells HIF-2a reporter, luciferase luminescence, overnight | inhibition, % at 18.8 µM | actives 0.72% (n = 360,000);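 active = inhibition of the luminescence signal of 40% or more relative to plate controls, in a single-dose primary screen at 18.75 µM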
CF NFkB inh – inhibitors of cystic fibrosis induced NF-kB; KKLEB NF-kB-GFP reporter, PAF-induced, GFP fluorescence overnight; inhibition, % at 5 µM; actives 0.86% (n = 360,000);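 active = at least 50% inhibition at 5 µM, scaled per plate between neutral and stimulator controls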;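 also: PAF is a Pseudomonas aeruginosa culture filtrate used as stimulus; plate controls were PAF-stimulated DMSO wells for no effect and unstimulated DMSO wells for full effect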
* = called active by the depositor; nt = no result shown.

SMILES | KKLEB cytotox | TRPM1 prom inh | CHOP inh | Peg3 prom inh | HIF-2a block | CF NFkB inh
C=CCn1c(-c2cc(-c3ccc(C)cc3)nc3ccccc23)n[nH]c1=S | 20 | -8 | 70* | -44 | -80 | -12
CC1CCCN(C(=O)COC(=O)C2=COCCO2)C1 (stereo unspecified) | -9 | -30 | nt | -60 | -77 | 11
Cc1nc(NC(=O)c2ccc(F)cc2)sc1C(=O)Nc1ccc2c(c1)CCC2 | -22 | -7 | 82* | -14 | -95 | 22
N#C/C(=C\c1cccc(O)c1)C(=O)Nc1ccc2c(c1)OCCO2 | -20 | -1 | -69 | -39 | -12 | 41
Cc1ccc(C)c(S(=O)(=O)Nc2ccc(O)c3ccccc23)c1 | -53* | 26 | nt | 13 | -10 | 86*
Cc1cccc(NC(=O)CSc2nc3ccc(NC(=O)CSc4nnnn4-c4ccccc4)cc3s2)c1C | nt | nt | 63 | nt | nt | nt
Nc1ncnc2c1ncn2[C@@H]1O[C@H](COP(=O)(O)OP(=O)(O)OP(=O)(O)OP(=O)(O)OC[C@@H]2O[C@H](n3cnc4c(N)ncnc43)C(O)[C@@H]2O)[C@H](O)C1O (stereo partly specified) | nt | nt | 19 | nt | nt | nt
O=c1ccn([C@@H]2O[C@H](CNCc3ccccc3OCc3ccc(Cl)cc3Cl)[C@@H](O)[C@H]2O)c(=O)[nH]1 | -8 | nt | nt | 2 | 1 | -2
CCn1cc(C(=O)OCC(=O)OC2CC(C)CCC2C(C)C)c(=O)c2ccc(C)nc21 (stereo unspecified) | -12 | 1 | 89* | 4 | 8 | 27
COc1ccc2[nH]c(=O)c(-c3noc(-c4ccccc4)n3)cc2c1 | -2 | -58 | 88* | -150 | -148 | 3
CCN(CC)C(C)C#CCC(c1ccccc1)c1ccccc1 (stereo unspecified) | nt | nt | 19 | nt | nt | nt
Cc1cc(C(=O)Nn2c(-c3ccc(Br)cc3)nc3ccccc3c2=O)ccc1[N+](=O)[O-] | 10 | 9 | 91* | 19 | 13 | 9
CC(=O)Nc1ccc(C=NN=C2c3ccccc3-c3ccccc32)cc1 | -1 | 0 | nt | 74* | -91 | -46
Oc1c(Br)cc(/C=N/Nc2ccc(Cl)nn2)cc1Br | 30 | 2 | nt | -3 | 22 | -20
Cc1c(P(=S)(c2ccccc2)c2ccccc2)[n+]2ccccc2n1C/C=C/c1ccccc1 | -5 | nt | nt | 83* | -33 | 46
Cc1ccc(/C=C/C(=O)NC(=S)Nc2ccccc2C(=O)NC2CCCCC2)cc1 | -8 | -1 | 23 | -2 | 5 | 2
CCOc1cc(/C=C2\COc3ccccc3C2=O)ccc1OCC(=O)N(C)C | -12 | 12 | nt | 62* | 25 | 19
O=C(Nc1sc2c(c1C(=O)c1ccccc1)CCCC2)c1cccnc1 | -5 | 2 | 61 | 16 | 24 | 15
O=C(CSc1ncnc2c1sc1ccccc12)Nc1ccc(Br)cc1 | -57* | 8 | 44 | -7 | 10 | 43
Cc1ccc(NC(=S)N/N=C/c2c(Cl)cccc2Cl)c(C)c1 | -8 | -9 | -37 | -103 | -145 | 50*
CN1CCO/C1=C(\C(Cl)=C(Cl)Cl)[N+](=O)[O-] | 12 | 11 | 7 | 17 | 4 | 13
O=C(NCc1ccccc1)c1ccc(-c2cn[nH]c2)c2ccoc12 | -67* | nt | nt | -171 | -171 | 54*
O=C(c1ccccc1)c1ccc(O)cc1O | 8 | 2 | 16 | 1 | -4 | -6
COC(=O)c1ccccc1NC(=O)c1ccc(-c2ccccc2F)o1 | -67* | -50 | 56 | -58 | -111 | 59*
C#CCn1c(=NC(=O)c2cc(-c3cccs3)nc3ccccc23)sc2cc(S(N)(=O)=O)ccc21 | -56* | -16 | 5 | 30 | 30 | 37
SMILES | KKLEB cytotox | TRPM1 prom inh | CHOP inh | Peg3 prom inh | HIF-2a block | CF NFkB inh
CCCNC(=O)c1cc(C2CCCCN2S(=O)(=O)Cc2cccc(C(F)(F)F)c2)on1 (stereo unspecified) | 6 | nt | nt | 26 | 18 | 3
O=C(O)c1cccc(NC(=S)N/N=C/c2ccccn2)c1 | 7 | 63* | 40 | -62 | 36 | 11
CC1CN(c2ccc([N+](=O)[O-])c(NCCOc3ccc(Cl)cc3)c2)CC(C)N1 (stereo unspecified) | -18 | 2 | nt | 77* | -16 | -11
CCOc1ccc(S(=O)(=O)NCc2ccncc2)cc1 | -7 | 9 | 78* | 4 | 11 | 1
CCOc1ccccc1-c1nc(C(N)=O)c2[nH]c(=O)n(-c3cccc(C)c3)c2n1 | -2 | 14 | -2 | 5 | 17 | -5
CC12C=CC(=O)C=C1CCC1C2C(=O)CC2(C)C1CCC2(O)C(=O)CO (stereo unspecified) | 22 | -3 | nt | 4 | 5 | 36
COc1cc(/C=C(\C#N)c2ccccn2)ccc1OCC(=O)Nc1ccc(Br)cc1 | 8 | -3 | 70* | 1 | 13 | -6
Cn1c(CCN2CCN(c3ccccn3)CC2)nc2cc(NC(=O)COc3ccc(Cl)cc3)ccc21 | -12 | 58 | nt | 52* | 22 | 23
COc1ccccc1NC(=O)Nc1nc(C(N)CC(C)C)cs1 (stereo unspecified) | -4 | nt | nt | 61* | 5 | -4
CCN1Cc2c(/C=C/c3ccccc3)nc3ccc(OC)cc3c2N(c2cccc(Cl)c2)C1 | -17 | 50 | -10 | 101* | 17 | -7
NC(=O)C1CCN(c2nc(-c3ccccc3-c3ccccc3)cs2)CC1 | -6 | 7 | nt | 1 | 6 | -8
O=C(OCc1ccccc1)c1ccc(NCc2cc(O)ccc2O)cc1 | -56* | 81* | nt | 92* | 78* | 81*
CC(C)n1c(=O)[nH][nH]c1=S | -4 | nt | -2 | -91 | 18 | 0
COc1ccc(C(=O)/C=C/Sc2nc3ccccc3o2)cc1 | -10 | 49 | 82* | 91* | 26 | 54*
O=C(Cn1cccc1C(=O)c1ccccc1)NCc1cccc(Cl)c1 | 10 | -30 | 8 | -65 | -145 | -7
O=C(N/N=C/c1ccc(-c2cccc(C(F)(F)F)c2)o1)c1ccccc1Br | -3 | -46 | 42 | -26 | -88 | -19
COc1ccccc1C(=O)Nc1nc(-c2ccc(S(=O)(=O)N3CCOCC3)cc2)cs1 | -10 | 81* | 92* | 95* | -11 | -18
CCc1nc(SCC(=O)Nc2ccc(F)cc2F)c2c(=O)n(C)c(=O)n(C)c2n1 | 15 | -2 | nt | 6 | 10 | -12
COc1ccccc1/C=C1\SC(=O)N(CCC(=O)NNC(=O)c2ccccc2Cl)C1=O | -3 | -27 | 13 | -89 | -19 | 0
O=C(NC1CCCCC1)c1ccc(CS(=O)Cc2ccc(Cl)cc2)o1 (stereo unspecified) | -3 | 0 | nt | 9 | 15 | -7
Cc1ccc(NC(=O)Nc2ccc3c(c2)N(C)C(=O)CS3)cc1C | -6 | -10 | 73* | -18 | -38 | 29
C=CC[C@H](N)C(=O)O | nt | nt | -4 | nt | nt | nt
